Hits are enriched below; roughly 4.8% of the tested compounds scored in any of these assays.
TGFb inhibitor – blocks TGF-b signaling | HepG2 CAGA-GFP TGF-b/SMAD3 reporter, GFP fluorescence, 18 h; TGF-beta stimulated, 500 pg/mL final | Potency, µM (highest dose often 46.1 µM), without a hit: top-dose activity, negative = inhibition, actives largely listed as inhibitors | 410,000 compounds, 1.2% hits | AID 588855; note: potency is the fitted concentration of half-maximal effect; % is set by controls: 0 for no effect and ±100 for the full control effect; nearly all actives have a fitted effect of over 65% in size
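Read-out: total well GFP (ex488/em500-530) summed from mean per-cell fluorescence. Cells: HEPG2 CAGA-GFP, 1% FBS DMEM, 18 h at 37 degrees C with 500 pg/mL final TGF-beta. Unstimulated wells served as the full-inhibition control; stimulated DMSO wells = 0%.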
ATXN2 expr inh – inhibitors of ATXN2 expression; HEK-293 ATXN2-luciferase reporter, luminescence, 24 h; Potency, µM (doses to about 57 µM), for the others: top-dose activity change, negative = inhibition, actives largely listed as inhibitors; 360,000 compounds, 0.72% hits; note: potency is the fitted concentration of half-maximal effect; % is set by controls: 0 for no effect and ±100 for the full control effect; nearly all actives have a fitted effect of over 55% in size
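qHTS (up to 57 uM final) was run with 24 h compound exposure of reporter cells at 37 °C. Each well was multiplexed: SteadyGlo luminescence measured ATXN2-luciferase expression after a fluorogenic Gly-Phe-AFC viability readout (25 uM final).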
D3 antag – antagonists of human D3 dopamine receptor; D3R cells, DiscoveRx beta-arrestin luminescence, antagonist mode; hits give low values; max response, negative = inhibition, %; 360,000 compounds, 2.5% hits; in the data active = max response below about -50%; inconclusive = no clear call, values can overlap the other calls; note: % is set by controls: 0 for no effect and ±100 for the full control effect
Target sequence (P35462 whole entry, looked up): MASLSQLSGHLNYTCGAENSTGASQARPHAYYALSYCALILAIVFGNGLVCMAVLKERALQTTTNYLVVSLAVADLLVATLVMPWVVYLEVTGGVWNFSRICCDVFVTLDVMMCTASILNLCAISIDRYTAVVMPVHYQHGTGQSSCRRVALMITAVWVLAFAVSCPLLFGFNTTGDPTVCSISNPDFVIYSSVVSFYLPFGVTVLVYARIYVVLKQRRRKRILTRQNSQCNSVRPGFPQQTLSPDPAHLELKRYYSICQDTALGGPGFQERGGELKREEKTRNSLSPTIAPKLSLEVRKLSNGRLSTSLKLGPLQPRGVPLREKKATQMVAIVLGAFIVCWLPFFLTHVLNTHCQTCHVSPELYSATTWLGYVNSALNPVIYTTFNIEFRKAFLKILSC
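Cells plated overnight at 1500 cells/well, then exposed to library compounds with dopamine controls for 90 minutes at 37 degrees C. DiscoveRx reagent added for 30–60 minutes at room temperature; luminescence read, quantitative HTS format.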
HepG2 viability – counter-screen for TGF-b inhibitors: cytotoxicity in HepG2 cells; HepG2 CAGA-GFP viability, ATP luminescence, 18 h; Potency, µM (titrated, usually from 46.1 µM), for inactives: at the top dose activity change, negative = cytotoxicity, actives largely listed as cytotoxic; 410,000 compounds, 0.76% hits; AID 588856; note: potency is the fitted concentration of half-maximal effect
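HepG2 CAGA-GFP cells (1000/well, DMEM with 1% FBS) received compound, then TGF-beta at 500 pg/mL final, and were incubated 18 hours at 37 degrees C. Viability was read by CellTiter-Glo luminescence. Media-only wells were set as complete cell-killing and DMSO as no toxicity.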
ATXN viability – reduces viability in counter-screen for ATXN expression inhibitors | S2 cells (HEK-293 line with an ATXN2-luciferase reporter) viability, CellTiter-Fluor protease fluorescence, 24 h | Potency, µM (titrated, usually from 56.7 µM), most hits filed as cytotoxic | 400,000 compounds, 0.49% hits | AID 651635; note: potency is the fitted concentration of half-maximal effect; nearly all actives have a fitted effect of over 40% in size
DRD3 agonist – D3 dopamine receptor (human) agonism; P35462; D3R DiscoveRx beta-arrestin cells, luminescence, 90 min; max activation, %; 410,000 compounds, 0.58% hits; in the data active = max activation above about 30%; note: 0% is about no effect
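Cells at 1500/well, incubated overnight, then treated with pinned compounds (dopamine as control) for 90 min at 37 degrees C. DiscoveRx reagent added for 30 - 60 minutes at room temperature; luminescence read.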
* hit, by the source's call; i = inactive; ? = inconclusive; · = no result given. Unless noted, calls come from the whole dose curve; as a rule, active = well fitted curve in the direction sought with a large enough effect; inconclusive = small, poorly fitted or top-dose-only effect, or another doubt; inactive = no such curve, though single readings can be large; an effect the other way counts as inactive or inconclusive.

SMILES	TGFb inhibitor	ATXN2 expr inh	D3 antag	HepG2 viability	ATXN viability	DRD3 agonist
O=C(Nc1ccccc1)c1nc[nH]c1C(=O)NCCCNC(=O)c1[nH]cnc1C(=O)Nc1ccccc1	27%	7%	126	1%	i	24
COc1cccc(/C=N/NC(=O)c2ccc(-c3ccccc3)cc2)c1O	?	3.2µM*	108	-33%	?	3
Cc1ccc(C)c2c(/C=C/c3ccc(N(C)C)cc3)ccnc12	17%	·	·	-43%	·	·
COc1ccc(C(NC(=O)c2ccco2)c2ccc(OC)c(OC)c2)cc1 (configuration not stated)	1%	-5%	-15	-11%	i	0
CC(C)(C)SCCNC(=O)c1ccc(CN2CCc3ccccc3C2)cc1	-3%	19%	-74*	-11%	i	-39
COC(=O)[C@]12CCC(C)(C)C[C@@H]1[C@@H]1C(=O)C=C3[C@@]4(C)C=C(C#N)C(=O)C(C)(C)[C@@H]4CC[C@@]3(C)[C@]1(C)CC2	·	1.7µM*	·	·	2.5µM*	·
CCOC(=O)C1(CCOc2ccccc2)CCN(Cc2ccc(C(=O)OC)cc2)CC1	-27%	?	-60*	-17%	?	-27
CCCCNCC1C(Oc2ccc(Cl)cc2)C(=O)N1c1ccccc1C (configuration not stated)	14µM*	-22%	?	16µM*	i	-25
COc1ccc(C(CC(=O)Nc2cc(Cl)c(OC)cc2OC)N2Cc3ccccc3C2=O)cc1 (configuration not stated)	-10%	·	·	-12%	·	47*
CC(C)C12CN3CC(C(C)C)(CN(C1)C3c1ccccc1)C2O (configuration not stated)	-2%	-21%	-84*	0%	i	-22
COc1cc(/C=N/Nc2nncn2N)ccc1OCc1c(C)no[n+]1[O-]	7.1µM*	·	-2	10µM*	i	-11
Cc1cc(C)c(S(=O)(=O)NCC(c2ccco2)S(=O)(=O)c2ccccc2)c(C)c1 (configuration not stated)	-2%	·	·	5%	·	8
CNS(=O)(=O)c1cccc(C(=O)Nc2cccnc2)c1	8%	1%	-57*	-2%	i	-23
CC1CCN(CCc2nc3cc(NC(=O)COc4ccccc4)ccc3n2C)CC1	-12%	-8%	-71*	-9%	?	-15
Cc1cc2nccc(C)c2cc1C	-13%	·	·	2%	·	·
CC(=O)OCCNc1cc(Sc2nc3ccccc3[nH]2)c2nonc2c1[N+](=O)[O-]	?	-88%	-79*	-32%	?	-28
Cc1nn2c3c(cnc2c1-c1ccc(Cl)cc1)C(=O)CC(c1ccco1)C3 (configuration not stated)	-8%	2%	-52*	11%	i	0
O=C(N/N=C/c1ccco1)c1cc(-c2ccc3ccccc3c2)n[nH]1	?	?	-75*	-91%	?	1
Clc1ccc(NCc2cccnc2)cc1	1%	-11%	-7	22%	i	-8
Nc1ncnc2ccccc12	·	-9%	·	·	·	·
COc1cccc(CN2CCc3nnc(CCc4ccccc4)n3CC2)c1OC	·	·	·	·	i	·
CN(C)c1ccc(/C=C/c2ccnc3c(Cl)cccc23)cc1	49%	·	·	-35%	·	·
CC(=O)C1=C(C)NC(=O)NC1c1ccccc1OCC(=O)NCCc1ccccc1 (configuration not stated)	-5%	-2%	-64*	44%	i	5
Cc1ccc(P(=O)(O)c2ccc(C)cc2)cc1	-20%	4%	-20	0%	i	-9
O=C(NCCc1ccccc1)C(c1cccs1)N(C(=O)CCl)c1ccc(Cl)cc1 (configuration not stated)	11µM*	4.5µM*	-12	10µM*	5µM*	-10

Bioassay records deposited in PubChem BioAssay by National Center for Advancing Translational Sciences (NCATS).
